Hits are enriched below; roughly 3.5% of the tested compounds scored in any of these assays.
GPR151 ag = activates the human receptor GPR151; activation, % at 11.2 µM; AID 1508602; 650,000 tested, 1% active; Q8TDV0; PathHunter beta-arrestin GPR151 cells, luminescence; in the data active = activation above about 4.9%;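 note: 0% = median of compound wells and 100% = cells with positive control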
Target sequence (Q8TDV0 whole entry, looked up): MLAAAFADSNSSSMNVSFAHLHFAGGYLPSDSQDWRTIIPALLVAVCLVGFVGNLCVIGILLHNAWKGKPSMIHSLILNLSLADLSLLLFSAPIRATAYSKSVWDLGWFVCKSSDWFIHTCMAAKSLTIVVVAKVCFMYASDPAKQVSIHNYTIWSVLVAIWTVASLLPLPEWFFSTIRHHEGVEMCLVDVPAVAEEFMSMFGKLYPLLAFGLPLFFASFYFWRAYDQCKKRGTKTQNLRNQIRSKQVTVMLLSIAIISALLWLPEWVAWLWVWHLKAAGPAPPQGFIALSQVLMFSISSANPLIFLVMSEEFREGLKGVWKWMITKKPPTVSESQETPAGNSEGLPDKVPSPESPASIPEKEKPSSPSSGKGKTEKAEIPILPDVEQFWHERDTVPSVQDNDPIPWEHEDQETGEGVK
TEAD-YAP block = TEAD-YAP interaction inhibition | HEK-TIYL cells, TEAD-Gal4/YAP UAS-luciferase luminescence | inhibition, % at 9.12 µM | 640,000 tested, 1.4% active | AID 1259422; in the data active = inhibition above about 32%;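 note: 0% = median of test compound wells and 100% = reference inhibitor wells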
FBW7 activator = activators of human E3 ligase FBW7 | AlphaScreen FBW7–phospho-cyclin E peptide binding, activator screen | normalized activity (activation), % at 26.1 µM | 650,000 tested, 0.13% active; in the data active = normalized activity above about 1.9%;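 note: purified mutant Fbw7 with reduced substrate affinity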
MITF inh = inhibitors of human MITF | inhibition, % at 2.6 µM | AlphaScreen MITF homodimerization, bead proximity signal | O75030 | 650,000 tested, 0.91% active | AID 1259374; in the data active = inhibition above about 50%;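 note: 0% = vehicle wells with protein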
* = called active by the depositor; ! = a repeat was not active.

SMILES | GPR151 ag | TEAD-YAP block | FBW7 activator | MITF inh
CCOC(=O)c1sc2ncnc(Nc3ccc(C)cc3Br)c2c1C | -0.1 | 58.8* | 0.2 | 2.9
O=C(Nc1ccc(Cl)cc1C(F)(F)F)c1cc(S(=O)(=O)N2CCc3ccccc3C2)ccc1F | 3.7 | -4.5 | -0.1 | -1.3
C=CCOC(=O)/C(C#N)=C/c1ccc(OCC(=O)O)cc1 | -2.0 | -3.0 | 0.0 | -8.0
COc1ccc(N(C)Cc2ccc(-c3nccnc3NS(=O)(=O)C(C)(C)C)cc2)cc1 | -1.1 | 4.6 | 0.2 | -23.3
COc1cccc(/C=N\NC(=O)c2n[nH]c3c2CCC3)c1 | -1.2 | 36.3* | 0.3 | 8.8
Cc1cccc(Cn2c(C(=O)O)c(CNC3CCCCC3C)c3ccccc32)c1 (stereo not given) | -0.3 | 5.0 | -0.1 | -4.3
COCCn1c(=NC(=O)c2cccc(OC)c2OC)sc2cc(OC)c(OC)cc21 | -2.0 | -8.8 | 0.3 | -6.4
Cc1ccc(S(=O)(=O)N2c3ccc(C)cc3-c3ccccc3S2(=O)=O)cc1 | 3.1 | 50.4* | -0.1 | -2.5
COc1ccc(N2CCN(C(=O)c3sc4nc5ccc(OC)cc5cc4c3N)CC2)cc1 | -0.5 | -2.6 | 0.0 | 69.5*
CCCC(=O)N(Cc1nc2sc(C)c(C)c2c(=O)[nH]1)Cc1cccs1 | 0.3 | -0.9 | -0.1 | 6.8
COC(=O)c1ccc(NCc2cccc([N+](=O)[O-])c2O)cc1 | -0.5 | 2.1 | 0.1 | 5.2
Cc1ccc2c(NC(=O)c3cc(-c4ccc(F)cc4)n[nH]3)cccc2n1 | 2.4 | 0.2 | -0.1 | -7.4
N[C@@H](Cc1ccc(O)c(O)c1)C(=O)O | -1.8 | 2.4 | -0.4 | 79.2*!
COc1ccccc1C1CC(c2c(-c3ccccc3)c3cc(Br)ccc3[nH]c2=O)=NN1S(=O)(=O)c1ccccc1 (stereo not given) | -0.5 | -10.8 | -0.1 | 4.1
CCOc1ccc(NC(=O)C(=S)N2CCCCC2)cc1 | 0.4 | -4.5 | 0.0 | 19.2
CC(=O)N1c2ccccc2NC2=C(C(=O)CCC2)C1c1cccs1 (stereo not given) | 1.2 | 49.3* | -0.1 | -3.3
O=C1C(N2CCCCC2)=C/C(=N/S(=O)(=O)c2ccccc2)c2ccccc21 | -1.8 | -6.2 | 0.0 | 12.9
CC(=O)N1CC(C)Oc2cc(S(=O)(=O)Nc3ccccc3Cl)ccc21 (stereo not given) | 1.4 | 4.5 | -0.1 | -0.3
CCOC(=O)N1CCc2c(sc(NCc3cccc(OC)c3OC)c2C(=O)Nc2ccc(OC)cc2OC)C1 | -0.4 | 36.9* | -0.5 | 30.6
CCOCCn1c(=NC(=O)c2cccc(OC)c2OC)sc2ccccc21 | -4.6 | 74.2* | 0.0 | 10.6
COc1cccc(/C=C/C(=O)NNC(=O)Cc2nc3ccccc3n2C)c1OC | -2.2 | 4.7 | -1.0 | 5.1
C=CCn1c(=O)c(C(=O)Nc2ccc(I)cc2)c(O)c2ccccc21 | 0.3 | 2.6 | 0.1 | -12.2
CCOC(=O)c1nn(CCO)c2c1CN(Cc1c(F)cccc1Cl)CC2 | 1.5 | 7.1 | -0.1 | -15.0
O=c1cc(CN2CCCCC2)c2cc(O)ccc2o1 | 0.2 | 0.8 | 0.1 | 6.0
CCOc1ccc2nc(NC(=O)C(C)(C)C)sc2c1 | -0.3 | 63.1* | 0.0 | 8.0
SMILES | GPR151 ag | TEAD-YAP block | FBW7 activator | MITF inh
NC(C(=O)Nc1ccc(-c2ncnc3[nH]ccc23)cc1)c1ccc(Cl)cc1 (stereo not given) | -0.1 | 57.5* | 0.1 | 16.9
COc1cc(CNc2ccc(-c3ccccc3C=O)cn2)cc(OC)c1OC | 1.6 | 28.3 | -0.2 | 16.1
C=CCOc1cccc(/C=C2\C(=O)N(CCc3ccc(OC)c(OC)c3)C(C)=C2C(=O)OC)c1 | 0.1 | -12.7 | -0.1 | 60.7*
C=CCC1S/C(=N\N=C\c2cccc([N+](=O)[O-])c2)NC1=O (stereo not given) | -0.1 | 4.8 | 2.3* | 8.5
COCCCNC(=O)c1ccc2c(c1)N=C(C)c1ccccc1S2 | -0.2 | 62.6* | 0.1 | 5.4
C/C(=N\NC(=O)C1COc2ccccc2O1)c1ccco1 (stereo not given) | -0.9 | 39.1* | 0.4 | -0.9
CN1/C(=C/C=C(C#N)C#N)C=Cc2ccccc21 | -0.2 | -8.9 | -0.2 | 9.1
CCOc1ccc(-c2cn(-c3ccccc3)c3[n+]2CCS3)cc1 | 3.2 | 65.1* | 0.1 | 7.5
COc1ccc2c(c1)CC(c1nc(Nc3cn[nH]c3)c3ccccc3n1)CO2 (stereo not given) | 0.7 | -11.1 | 0.0 | 6.9
COC(=O)c1c(N)sc(C(=O)Nc2cccc(Cl)c2C)c1C | -3.7 | 69.2* | 0.0 | 3.6
Cc1ccc(CN2CCNC(=O)C2CC(=O)N2CCN(C3CCCCC3)C(=O)C2)cc1 (stereo not given) | 1.4 | 4.0 | -0.1 | -7.8
Cc1ccc(C(=O)Nc2ccc(C)c(C)c2)cc1 | -3.4 | 67.1* | -0.1 | -14.1
CCOC(=O)c1sc(NC(=O)c2cc(Cl)ccc2[N+](=O)[O-])nc1-c1ccccc1 | 0.3 | 20.8 | 0.0 | 4.8
CC(=O)Nc1cccc2ncc(-c3ccc4c(c3)OCO4)cc12 | 0.2 | -5.9 | 0.0 | 7.9
CCCNC(=O)Cn1cnc2sc(C(=O)N3CCN(c4ccccc4F)CC3)c(C)c2c1=O | 2.3 | 4.8 | 0.1 | 3.1
COc1ccc(CC(=O)Nc2cccc(-c3nnc(-c4ccccc4)o3)c2)cc1OC | 4.8 | 52.8* | -0.1 | 23.4
N#CC1=C2SCC(O)(c3ccc(F)cc3)N2C(=O)CC1c1cccc(F)c1 (stereo not given) | -0.3 | 53.7* | 0.0 | 7.0
O=C(NC1CCCCC1)C1CCN(C(=O)c2ccc(F)cc2)CC1 | -0.8 | -2.0 | 0.4 | 20.2
O=c1oc2c(Br)cc(Br)c(O)c2s1 | 0.9 | -10.7 | -0.7 | 8.2
O=C(Nc1noc2ccccc12)c1ccc(F)cc1 | -11.5 | 44.3* | 0.2 | -7.4
O=C(Nc1ccc2sccc2c1)c1ccc2c(c1)OCO2 | -6.6 | 71.5* | -0.1 | -8.2
COc1cc(/C=C2/C=C(c3ccc(C)cc3)OC2=O)ccc1O | -1.5 | 64.9* | 0.0 | 7.7
O=C(O)c1ccc(NCc2ccc(Cl)cc2)c([N+](=O)[O-])c1 | -1.5 | 37.9* | -0.1 | 1.7
COc1cc(C(=O)Nc2ncc(Cc3cccc(Cl)c3)s2)cc(OC)c1OC | 2.1 | 54.5* | -0.1 | 12.7
CCOC(=O)C1=C(C)N(c2ccc(Br)cc2)C(=O)/C1=C\c1ccc(C(=O)O)cc1 | -1.0 | -11.8 | -0.1 | -7.0
SMILES | GPR151 ag | TEAD-YAP block | FBW7 activator | MITF inh
Cc1cc(NCc2cccc(C(F)(F)F)c2)nc(Nc2ccc(-n3ccnc3)cc2)n1 | 1.3 | 50.2* | -0.1 | 0.1
COc1ccc(C(=O)Nc2nc3ccc4sc(C)nc4c3s2)c(OC)c1 | -0.4 | 48.5* | 0.6 | 16.9
O=C(O)c1ccc(C(=O)O)c(-c2ccccc2)c1 | 0.3 | 2.9 | 0.0 | 8.2
Cc1ccc(C(C)C)c(OCC(O)Cn2c(C)nc3ccccc32)c1 (stereo not given) | 3.4 | 50.4* | 0.1 | -3.2
O=C(CCC1CCCC1)NCc1nc(-c2ccncc2)n[nH]1 | -1.3 | 2.4 | -0.1 | -2.0
OCCC1CCCCN1c1ccnc2c(-c3ccc(Cl)cc3)cnn12 (stereo not given) | 0.4 | 47.1* | 0.4 | -10.8
COc1ccc2c(c1)C(C)=CC(C)(C)N2S(=O)(=O)c1ccc(Cl)cc1 | 0.6 | 48.0* | -0.1 | -1.9
OC1CCC(Nc2nc(NC3CCN(Cc4ccccc4)CC3)c3ncn(-c4ccccc4)c3n2)CC1 (stereo not given) | -0.1 | 42.1* | 0.0 | -2.3

Assay outcomes deposited in PubChem BioAssay by The Scripps Research Institute Molecular Screening Center.
